This note sets out measurements from the supplement of paper PMC8773631.

SMILES strings stand for the structures. Counter-ions that a name gives are not always drawn. ± gives the uncertainty stated by the source.

The assay has as its system NCC-MFS5-C1. Description: cell viability relative to DMSO control; higher = less growth inhibition. The following applies: 10 µM; treatment time: 3 days. The protocol: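 NCC-MFS5-C1 myxofibrosarcoma cells (1x10^4 per well, 384-well) were treated on day 2 with 10 µM of each drug. On day 5, viability was read by CCK-8 absorbance at 450 nm and normalised to the DMSO control (%), n = 2.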
For `C=CC(=O)N1CCC(Oc2cc3c(Nc4ccc(Cl)c(Cl)c4F)ncnc3cc2OC)CC1` [Poziotinib (HM781-36B)], the cell viability is 68.6 ± 1%.

Regarding `C[C@H](NC(=O)Cc1cc(F)cc(F)c1)C(=O)N[C@H](C(=O)OC(C)(C)C)c1ccccc1`, the cell viability came to 108 ± 11%. The figure for `CCN1CCN(Cc2ccc(Nc3ncc(F)c(-c4cc(F)c5nc(C)n(C(C)C)c5c4)n3)nc2)CC1` [Abemaciclib mesylate] is 84.2 ± 9%; for `O=C(Nc1nc2cccc(-c3ccc(CN4CCS(=O)(=O)CC4)cc3)n2n1)C1CC1` [Filgotinib (GLPG0634)] it is 93.1 ± 4.5%; for `N=C(N)NC(=N)N1CCOCC1` [Moroxydine HCl] it is 91.2 ± 3.7%.

Turning to `COc1cc(Nc2c(C#N)cnc3cc(OCCCN4CCN(C)CC4)c(OC)cc23)c(Cl)cc1Cl` [Bosutinib (SKI-606)], the cell viability amounted to 22.1 ± 0.85%. The figure for `O=C(/C=C/c1cccc(S(=O)(=O)Nc2ccccc2)c1)NO` [Belinostat (PXD101)] is 26.9 ± 0.53%; for `Nc1[nH]cnc2ncnc1-2` [Adenine HCl] it is 98.1 ± 6.5%. Then `COc1cc([C@@H]2c3cc4c(cc3[C@@H](O[C@@H]3O[C@@H]5CO[C@@H](c6cccs6)O[C@H]5[C@H](O)[C@H]3O)[C@H]3COC(=O)[C@H]23)OCO4)cc(OC)c1O` [Teniposide], with 76.7 ± 4.4%. Then `Nc1nnc(-c2cccc(Cl)c2Cl)c(N)n1` [Lamotrigine], with 90 ± 4.7%. As for `O=c1c(-c2ccc(O)cc2)coc2cc(O)cc(O)c12` [Genistein], the cell viability stood at 81.4 ± 10%. Then `O=c1[nH]c(=O)n([C@H]2C[C@H](O)[C@@H](CO)O2)cc1F` [Floxuridine], with 80 ± 3.9%; and `CC(=O)Oc1ccccc1C(=O)O` [Aspirin], with 81.4 ± 1.1%. The figure for `C=C1c2cccc(O)c2C(O)=C2C(=O)[C@]3(O)C(O)=C(C(N)=O)C(=O)[C@@H](N(C)C)[C@@H]3[C@@H](O)[C@H]12` [Methacycline HCl] is 92.3 ± 5.3%.

On to `CCS(=O)(=O)N1CCN(c2ccc(Nc3ncc(C(N)=O)c(NC4CC4)n3)cc2)CC1`, for which the cell viability came out at 61.5 ± 1.8%. Take `CC(C)(OCc1nn(Cc2ccccc2)c2ccccc12)C(=O)O` [Bindarit]: the cell viability stood at 85.93 ± 0.83%. Then `N#CC1(c2ccc(NC(=O)c3cccnc3NCc3ccncc3)cc2)CCCC1` [Apatinib], with 80.9 ± 2%; and `O=C(O)CCCN1CCC(O[C@@H](c2ccc(Cl)cc2)c2ccccn2)CC1` [Bepotastine Besilate], with 78.7 ± 2.6%; and `CC(=O)OCC(CCn1cnc2cnc(N)nc21)COC(C)=O` [Famciclovir], with 80.4 ± 5.5%. Then `Nc1cccc2c1CN(C1CCC(=O)NC1=O)C2=O` (stereo not given) [Lenalidomide], with 105 ± 4.7%; and `C/C(=C\c1csc(C)n1)[C@@H]1C[C@@H]2O[C@]2(C)CCC[C@H](C)[C@H](O)[C@@H](C)C(=O)C(C)(C)[C@@H](O)CC(=O)N1`, with 51.24 ± 0.45%; and `C=CC(=O)N1CCC[C@@H](n2nc(-c3ccc(Oc4ccccc4)cc3)c3c(N)ncnc32)C1`, with 79.2 ± 0.35%.

On to `Nc1ccn([C@@H]2O[C@H](CO)[C@@H](O)C2(F)F)c(=O)n1` [Gemcitabine HCl], for which the cell viability was 79.5 ± 5%. The figure for `Cn1nnc2c(C(N)=O)ncn2c1=O` [Temozolomide] is 99.4 ± 23%; for `Nc1nc2n[nH]nc2c(=O)[nH]1` [Azaguanine-8] it is 85.2 ± 7%; for `O=C(O)C1=CO[C@@H](O[C@@H]2O[C@H](CO)[C@@H](O)[C@H](O)[C@H]2O)[C@@H]2C(CO)=CC[C@H]12` [Geniposidic acid] it is 85.8 ± 4.8%. As to `CS(=O)(=O)OCCCCOS(C)(=O)=O` [Busulfan], the cell viability was found to be 83.3%.

For the compound `COc1cc(OC)cc(N(CCNC(C)C)c2ccc3ncc(-c4cnn(C)c4)nc3c2)c1` [Erdafitinib], the cell viability stood at 33.1 ± 2%. Regarding `CC(C)(C)c1cc(NC(=O)Nc2ccc(-c3cn4c(n3)sc3cc(OCCN5CCOCC5)ccc34)cc2)no1` [Quizartinib (AC220)], the cell viability turned out to be 57.8 ± 2.7%. Then `CC(=O)O[C@]1(C(C)=O)CC[C@H]2[C@@H]3C=C(C)C4=CC(=O)CC[C@]4(C)[C@H]3CC[C@@]21C` [Megestrol Acetate], with 93.9 ± 4%; and `C[C@@H](CN1CC(=O)NC(=O)C1)N1CC(=O)NC(=O)C1` [Dexrazoxane], with 122.6 ± 1.1%; and `CO[C@@]12[C@H](COC(N)=O)C3=C(C(=O)C(C)=C(N)C3=O)N1C[C@@H]1N[C@@H]12` [Mitomycin C], with 41.7 ± 3.7%. The figure for `Cc1ccc(S(=O)(=O)Nc2nc3ccccc3nc2Nc2ccc3nsnc3c2)cc1` [XL147 analog] is 84.5 ± 6%; for `CC[C@]1(O)C[C@H]2CN(CCc3c([nH]c4ccccc34)[C@@](C(=O)OC)(c3cc4c(cc3OC)N(C=O)[C@H]3[C@@](O)(C(=O)OC)[C@H](OC(C)=O)[C@]5(CC)C=CCN6CC[C@]43[C@@H]65)C2)C1` [Vincristine] it is 29.8 ± 4.2%; for `O=P(O)(O)C(O)(Cn1ccnc1)P(=O)(O)O` [Zoledronic Acid] it is 84.5 ± 7.6%. The figure for `CC[C@]1(O)C[C@@H]2CN(CCc3c([nH]c4ccccc34)[C@@](C(=O)OC)(c3cc4c(cc3OC)N(C)[C@H]3[C@@](O)(C(=O)OC)[C@H](OC(C)=O)[C@]5(CC)C=CCN6CC[C@]43[C@@H]65)C2)C1` [Vinblastine sulfate] is 35.1 ± 2.5%; for `Cc1ccc(NC(=O)c2ccc(CN3CCN(C)CC3)cc2)cc1Nc1nccc(-c2cccnc2)n1` [Imatinib (STI571)] it is 72.9 ± 3.3%; for `Clc1ccc(Nc2nnc(Cc3ccncc3)c3ccccc23)cc1` [Vatalanib (PTK787) 2HCl] it is 59.1 ± 0.89%. With `CC(C)c1nc(CN(C)C(=O)N[C@@H](CCN2CCOCC2)C(=O)N[C@H](CC[C@H](Cc2ccccc2)NC(=O)OCc2cncs2)Cc2ccccc2)cs1` [Cobicistat (GS-9350)], the cell viability was 61.5 ± 0.43%.

For `CCc1ccc(CCOc2ccc(CC3SC(=O)NC3=O)cc2)nc1` (stereo not given) [Pioglitazone], the cell viability was 95.3 ± 2.9%.

A word on the cell viability: it is a read-out of living cells in per cent, often relative to untreated cells.
